Source: PubChem BioAssay AID1645851 (National Center for Advancing Translational Sciences (NCATS), 2021)
The whole screen tested about 140,000 compounds, of which about 1,200 (0.86%) were called active. What follows is part of a selection rich in actives, with near analogues and random picks from the rest. Values without a mark were called inactive. Rule as the data show it: active = activity change below about -25%; inactive = the rest.
% is scaled to controls: 0 for no effect and ±100 for the full control effect.
Also: series mostly up to about 58 µM.

What follows are compounds tested against Inositol hexakisphosphate kinase 1 (Homo sapiens) (UniProt Q92551) (assay: Primary qHTS assay for small molecule inhibitors of Inositol hexaphosphate kinase 1 (IP6K1)). Details: ADP-Glo luminescence, 2 h, stronger effect = lower value.
Chain of Inositol hexakisphosphate kinase 1 (Homo sapiens) (Q92551 whole entry, looked up): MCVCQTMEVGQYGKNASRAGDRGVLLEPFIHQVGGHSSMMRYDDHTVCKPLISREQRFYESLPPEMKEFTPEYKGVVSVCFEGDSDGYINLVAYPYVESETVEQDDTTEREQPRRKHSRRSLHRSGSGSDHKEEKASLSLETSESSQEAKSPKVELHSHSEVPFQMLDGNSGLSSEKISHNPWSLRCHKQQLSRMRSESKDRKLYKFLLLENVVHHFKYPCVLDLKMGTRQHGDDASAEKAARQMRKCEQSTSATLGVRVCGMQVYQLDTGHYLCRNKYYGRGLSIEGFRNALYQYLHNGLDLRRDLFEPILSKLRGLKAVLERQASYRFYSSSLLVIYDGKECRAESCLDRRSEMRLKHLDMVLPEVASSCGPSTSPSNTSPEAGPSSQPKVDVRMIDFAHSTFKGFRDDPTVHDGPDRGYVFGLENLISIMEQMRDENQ
Outline: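 ADP-Glo luminescence measures ADP made by human IP6K1 during a 2 h RT reaction with ATP/IP6 (mix at 1.3 mM/130 uM); top library doses 57.5 and 19.1 uM final.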
`O=C(C1CC1)N1CCC(N2CC(OCC3CC3)C23CCOCC3)CC1` (stereo not drawn) showed an activity change of -1.99%.
`CCNC(=O)CCc1c(CC)nn(-c2ccc(F)cc2)c1Oc1ccccc1` showed an activity change of 1.63%.
`Cn1nc(C2CCCN(C(=O)NCc3ccccc3)C2)n(Cc2ccccc2)c1=O` (stereo not drawn) gave an activity change of -4.56%.
`CC1(C)[C@H](Cc2cc(CC3CCCCC3)on2)C[C@@H]1NC(=O)C1CCC1` showed an activity change of -13.8%.
`COc1ccccc1N1CCCc2ncc(C(=O)N3CCCC[C@@H]3c3ccccc3)cc21` was tested, and the activity change was -3.23%.
Work on `C=CCCC(CN1CCCC1)Oc1ncc(F)c(N2CCCC2)n1` (stereo not drawn) yielded an activity change of -2.11%.
`CCN1c2cc(C(=O)NCc3ccccc3C(F)(F)F)ccc2C(=O)N2CCCCCC21` (stereo not drawn) was tested, and the activity change was -7.94%.
With `COc1ccc(-c2nc(-c3ccccc3)nc3c2CN(C(=O)c2ccc(C)cc2)CC3)cc1` the activity change was 6.25%.
For `CCOC(=O)c1ccc(NC(=O)CCS(=O)(=O)c2ccc(C)cc2)cc1`, the activity change was -30% (active).
In the case of `O=C(NC1CCN(c2nccc(Nc3ccccc3Cl)n2)CC1)c1ccccn1`, the activity change is reported as 0.678%.
With `N#CC1CCN(C(=O)c2ccc3nnc(Cc4ccco4)n3c2)CC1` the activity change was 2.16%.
`CN(C)c1ccc(CN2CCC(N3Cc4ccccc4C3=O)CC2)cc1` gave an activity change of -12.5%.
In the case of `C(=C\c1ccccc1)/CN1CCN(c2nccc(-c3cccnc3)n2)CC1`, the activity change is reported as -36.7% (active).
For `Cc1nc2c(c(C)nn2-c2ccccc2)c(C)c1CCC(=O)NCCc1ccc(Cl)cc1`, the activity change was 11.8%.
Compound `COc1ccccc1NC(=O)c1cc(S(=O)(=O)NCCc2ccccc2)ccc1F` has an activity change of 14.4%.
For `O=C(Nc1cc(-c2ccncc2)nn1-c1ccccc1)c1ccccc1F`, the activity change was -7.37%.
With `COc1cc(C(=O)NCCS(=O)(=O)N2CCN(c3ccccc3)CC2)cc(OC)c1OC` the activity change was 23.9%.
With `CCOc1cccc(CC(=O)N2CCc3c([nH]c4ccccc34)C2c2ccc(F)cc2)c1OCC` (stereo not drawn) the activity change was 2.13%.
Compound `Cc1ccc(SCC(=O)Nc2ccc3oc(-c4ccccc4C)nc3c2)cc1` has an activity change of 18.6%.
With `CN(c1ccccc1)c1cc(=O)c2ccnc(NC3CCOCC3)c2o1` the activity change was -36.2% (active).
`O=C(C1CCN(Cc2ccccc2-c2ccccc2F)CC1)N1CCC(c2ccccc2)CC1` gave an activity change of 20.1%.
`CC(O)CNC(=O)c1ccc(-c2ncc3cnc(C4=CCOCC4)cn23)cc1` (stereo not drawn) gave an activity change of -10.8%.
`Cn1cc(C(=O)N2CCC(C(=O)N3CCCCCCNC(=O)CC3)CC2)cn1` showed an activity change of -7.37%.
`CCn1c2ccccc2c2cc(CN3CCN(Cc4cccc(Cl)c4)CC3)ccc21` gave an activity change of -4.05%.
Work on `Cc1noc(-c2ccc(OC3CN(C(=O)c4ccco4)C3)cc2)n1` yielded an activity change of 5.28%.
`COc1ccc(Nc2cnc3ccc(-c4ccc(OC)nc4)nn23)cc1` was tested, and the activity change was -13.5%.
For `CC(C)CCNC(=O)c1cnc2c(c1)N(Cc1ccccc1)CCC2`, the activity change was 3.22%.
`Cc1ccc(NC(=O)c2nc(S(=O)(=O)Cc3cccc(C)c3)ncc2Cl)cc1` showed an activity change of -17.5%.
Work on `CSCC(=O)N1CCC2(CC1)CC(c1ccccc1)CN(C)C2` (stereo not drawn) yielded an activity change of 3.1%.
In the case of `CCc1ccccc1N1C(=O)CN(S(=O)(=O)CC)CC1(C)C(=O)NC1CCCCC1` (stereo not drawn), the activity change is reported as -30.6% (active).
Compound `CC1=C(C(=O)N(C)C)C(c2ccc(Cl)cc2)N2C(CC(=O)NC(C)c3ccccc3)=CSC2=N1` (stereo not drawn) has an activity change of 33.5%.
Work on `CCc1ccc(N2C(=O)CN(S(=O)(=O)CC)CC2(C)C(=O)NC2CCCCC2)cc1` (stereo not drawn) yielded an activity change of -13.3%.
With `O=C(c1ccccc1)N1CCNc2cnc(Nc3cccc(C(F)(F)F)c3)nc2C1` the activity change was 4.76%.
`COc1ccc(-c2cc(C(=O)NCC(F)(F)F)c3c(C4CCCN4)nn(C)c3n2)cc1` (stereo not drawn) was tested, and the activity change was -2.22%.
`CCn1nc(CNC(=O)C2CCC(=O)N(C3CCCC3)C2)c2ccccc21` (stereo not drawn) was tested, and the activity change was -2.6%.
`Cc1ccncc1C(=O)N1CCC(Cn2c(C)cnc2-c2cccnc2)CC1` gave an activity change of 7.69%.
In the case of `CCc1ccccc1N1CC(c2nc3ccccc3n2CCCCOc2ccccc2)CC1=O` (stereo not drawn), the activity change is reported as -28.8% (active).
In the case of `Cc1ccc(CN2C(=O)[C@@H]3C[C@@H](O)CN3C3(CN(Cc4ccc(C(F)(F)F)cc4)C3)C2=O)o1`, the activity change is reported as -6.91%.
In the case of `CCOC(=O)c1scc(-c2ccccc2)c1S(=O)(=O)Nc1ccccc1F`, the activity change is reported as -14.6%.
`CN1C[C@H](NS(C)(=O)=O)CCC[C@@H](C(=O)N(C)Cc2cccnc2)CC1=O` gave an activity change of 5.58%.
With `Cc1ccc(CNC(=O)CCc2c(C)nc3c(c(C)nn3-c3ccccc3)c2C)cc1` the activity change was -26.3% (active).
`Cc1ccccc1CC(=O)N1CCCC(n2cc(-c3nc(-c4ccccc4)no3)nn2)C1` (stereo not drawn) showed an activity change of 9.4%.
With `Cc1ccncc1C(=O)N1CCC2(CC1)CC(c1ccccc1)C(=O)N2C` (stereo not drawn) the activity change was -28.9% (active).
With `COc1ccc(-c2ccc3ncc(Nc4ccc(C(F)(F)F)cc4)n3n2)cn1` the activity change was -13.9%.
For `CCN(Cc1ccccc1)C(=O)CCc1ccc2c(c1)CN(C(=O)NC(C)C)CCO2`, the activity change was -13.8%.
`CCOC(=O)c1ccc(NC(=O)CSc2nc3c([nH]c4ccccc43)c(=O)n2C)cc1` gave an activity change of 32.9%.
For `Cc1oc(C(O)c2ccccc2)nc1C(=O)Nc1ccc2c(c1)CC(=O)N2` (stereo not drawn), the activity change was 9.78%.
`O=c1cc(-c2cccnc2)oc2c(-c3ccccc3O)nccc12` was tested, and the activity change was -32.5% (active).
For `CN(CC1CCN(CCc2cccc(F)c2)CC1)C(=O)c1cn2cccnc2n1`, the activity change was 28.9%.
Compound `COc1ccc(NC(=O)N2CCC(CC(=O)NCc3ccccc3)C2)cc1OC` (stereo not drawn) has an activity change of -12.4%.
With `COc1ccc2ncc3c(-c4ccc(C)c(C)c4)nn(CC(=O)NC4CCCC4)c3c2c1` the activity change was -25.8% (active).
`CCN(CC)CCNC(=O)C12CCCC=C1N(Cc1ccccc1)C(=O)CC2` (stereo not drawn) was tested, and the activity change was 7.12%.
For `CN(C)c1ccc(CN(C)C2CCc3ccccc3C2)cc1` (stereo not drawn), the activity change was -16.7%.
Work on `Cc1cc(C)cc(N2CCC(NS(=O)(=O)c3cn(C)c(C)n3)C2=O)c1` (stereo not drawn) yielded an activity change of -1.58%.
For `COCCn1c(=O)n([C@H]2CCCN(C(=O)CCc3ccccc3)C2)c2ncccc21`, the activity change was 6.71%.
`O=c1ncn(Cc2ccccc2)c2ccc(-c3ccoc3)nc12` was tested, and the activity change was -29% (active).
`C#C[C@]1(O)CC[C@H]2[C@@H]3CCC4=CC(=O)CC[C@@H]4[C@H]3CC[C@@]21CC` gave an activity change of 3.56%.
`Cc1ccc(-c2onc(C)c2C)cc1S(=O)(=O)Nc1ccccn1` was tested, and the activity change was -25.5% (active).
In the case of `O=C(C1CCCN(C(=O)C2CC2)C1)N1CCC(N2CCCC2=O)CC1` (stereo not drawn), the activity change is reported as -0.186%.
Compound `O=C(NCC1CN(C(=O)c2cnccn2)CC12CCOCC2)N1CCCC1` (stereo not drawn) has an activity change of 5.72%.
`Cc1cccc(N2CCN(c3ccc(C(=O)O)cc3NC(=O)c3ccccc3F)CC2C)c1` (stereo not drawn) was tested, and the activity change was -32.2% (active).
`O=C(Nc1ccc(F)cc1)c1nc2cccnc2n(Cc2ccccc2)c1=O` gave an activity change of 14.3%.
For `COc1cc(NC(=O)Nc2cccc(CNC(=O)O[C@H]3CCOC3)c2)ccc1-c1cnco1`, the activity change was -31.9% (active).
Compound `Cc1ccccc1NC(=O)c1c(NC(=O)c2ccccc2F)sc2c1CCC(C)C2` (stereo not drawn) has an activity change of -11.5%.
For `COc1ccc(Cl)cc1-c1ccc2c(c1)C(=O)N1CCN(C(=O)CSC)C[C@@H]1C(=O)N2`, the activity change was -8.89%.
Compound `Cc1cn2nc(C(=O)Nc3cc(F)cc(F)c3)cc2c(N(C)Cc2ccccc2)n1` has an activity change of -5.8%.
`COc1ccc(C2Cn3nnc(C(=O)N4CCC(C(=O)NCc5ccc(C)cc5)CC4)c3CO2)cc1` (stereo not drawn) was tested, and the activity change was -5.17%.
`O=C(Nc1cccc(NC(=O)c2ccc(Br)cc2)c1)c1ccccc1` gave an activity change of -16%.
In the case of `COc1ccc(CNC(=O)c2noc(-c3ccc(F)cc3)n2)cc1`, the activity change is reported as 7.64%.
In the case of `CCOc1ccc(CC(=O)NC2CCN(c3cc(-c4ccc(F)cc4)[nH]n3)CC2)cc1OCC`, the activity change is reported as 22.5%.
Compound `CCOc1ccc(N2CC(c3nc4ccccc4n3CCOc3ccc(OC)cc3)CC2=O)cc1` (stereo not drawn) has an activity change of -11.8%.
`COc1ccc(N2CC(c3noc(-c4cc(OC)c(OC)c(OC)c4)n3)CC2=O)cc1` (stereo not drawn) showed an activity change of 12.4%.
`CCOc1cccc2c1OC[C@@H]1CN(CCOC)C(=O)CCN(C(=O)c3ccccc3OC)[C@H]21` was tested, and the activity change was -8.59%.
With `O=c1cc(N2CCOCC2)oc2c(Nc3cccc(Cl)c3)nccc12` the activity change was -31% (active).
`CCOC(=O)c1ccc(NC(=O)CCn2cnnn2)cc1` gave an activity change of 7.68%.
In the case of `COc1ccc(-c2nn(CC(=O)NC3CCCC3)c3c2cnc2ccc(F)cc23)cc1`, the activity change is reported as 19.4%.
With `N#CSc1cc(SC#N)c(N)nc1N` the activity change was -42.8% (active).
Compound `CN1C(=O)CC(c2ccccc2)C1=O` (stereo not drawn) has an activity change of 10.2%.
